# Structures can show the parent of a compound that is named as a salt.
# System: S. cerevisiae SK1 pCDA2-eGFP (USY613), sporulating;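 note: active if sensitivity score above 5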
# Experiment: CDA2-GFP sporulation assay sensitivity score (z-score vs DMSO controls); higher = stronger inhibition of sporulation, active = hit call of the paper
# Conditions: stock concentration (mM, diluted 1:100): 10
row,SMILES,CDA2-GFP sporulation assay sensitivity score
1,CCN(C(C)=O)c1cccc(-c2ccnc3c(C#N)cnn23)c1 [Zaleplon],6.36 (inactive)
2,C=C1C[C@@H]2[C@H](CC[C@]3(C)C(=O)CC[C@@H]23)[C@@]2(C)C=CC(=O)C=C12 [Exemestane],7.73 (active)
3,CNC(=O)Oc1ccc2c(c1)[C@]1(C)CCN(C)[C@@H]1N2C [Physostigmine],0.21 (inactive)
4,c1cncc([C@@H]2CCCN2)c1 [Nornicotine],2.1 (inactive)
5,COc1cc2c(cc1OC)[C@@]13CCN4CC5=CCO[C@H]6CC(=O)N2[C@H]1[C@H]6[C@H]5C[C@H]43 [Brucine],-1.75 (inactive)
6,O=C1Nc2ccc(Cl)cc2C(c2ccccc2Cl)=NC1O (configuration not stated) [Lorazepam],5 (inactive)
7,NC1=NC(=O)C(c2ccccc2)O1 (configuration not stated) [Pemoline],0.99 (inactive)
8,Oc1ccc2c3c1O[C@H]1[C@@H](O)CC[C@@]4(O)[C@@H](C2)N(CC2CCC2)CC[C@]314 [Nalbuphine],-0.4 (inactive)
9,CC[C@]1(O)CC[C@H]2[C@@H]3CCC4=CCCC[C@@H]4[C@H]3CC[C@@]21C [Ethylestrenol],8.75 (active)
10,CCN(CC)CCOC(=O)C(O)(c1ccccc1)c1ccccc1 [Benactyzine hydrochloride],0.09 (inactive)
11,NC(=O)C[S+]([O-])C(c1ccccc1)c1ccccc1 (configuration not stated) [Modafinil],-0.48 (inactive)
12,COc1ccc2[nH]cc(CCN)c2c1 [5-Methoxytryptamine],3.61 (inactive)
13,OC1CCCCC1N1CCC(c2ccccc2)CC1 (configuration not stated) [Vesamicol hydrochloride],1.08 (inactive)
14,Cc1nnc2n1-c1ccc(Cl)cc1C(c1ccccc1)=NC2 [Alprazolam],0.37 (inactive)
15,CC(O)(CS(=O)(=O)c1ccc(F)cc1)C(=O)Nc1ccc(C#N)c(C(F)(F)F)c1 (configuration not stated) [Bicalutamide],0.41 (inactive)
16,CC(C)CC(N(C)C)C1(c2ccc(Cl)cc2)CCC1 (configuration not stated) [Sibutramine hydrochloride],8.57 (inactive)
17,C#CCN(C)[C@H](C)Cc1ccccc1 [Selegiline],-0.13 (inactive)
18,C[C@H]1CCC[C@H](O)CCCCCc2cc(O)cc(O)c2C(=O)O1 [Zeranol],-2.75 (inactive)
19,C[C@]12Cc3c[nH]nc3C[C@@H]1CC[C@@H]1[C@@H]2CC[C@@]2(C)[C@H]1CC[C@]2(C)O [Stanozolol],-4.38 (inactive)
20,CNCC(O)c1ccc(O)cc1 (configuration not stated) [Synephrine],4.04 (inactive)
21,COc1cccc(C2(O)CCCCC2CN(C)C)c1 (configuration not stated) [Tramadol],0.06 (inactive)
22,FC(F)(F)c1cccc(N2CCNCC2)c1,0.69 (inactive)
23,CCCCC/C=C\C/C=C\C/C=C\C/C=C\CCCC(=O)Nc1ccc(O)cc1,-4.74 (inactive)

# Same assay, conditions: stock concentration (mM, diluted 1:100): 10.1
row,SMILES,CDA2-GFP sporulation assay sensitivity score
1,CC(NC(C)(C)C)C(=O)c1cccc(Cl)c1 (configuration not stated) [Amfebutamone hydrochloride],0.84 (inactive)
2,C[C@]12C/C(=C/O)C(=O)C[C@@H]1CC[C@@H]1[C@@H]2CC[C@@]2(C)[C@H]1CC[C@]2(C)O [Oxymetholone],1.28 (inactive)
3,CC[C@@H](C(N)=O)N1CCCC1=O [Levetiracetam],1.7 (inactive)
4,C[C@]12CC[C@H](O)CC1=CC[C@@H]1[C@@H]2CC[C@@]2(C)[C@H]1CC[C@]2(C)O [Methylandrostenediol],0.44 (inactive)
5,CCOC(=O)c1cncn1[C@H](C)c1ccccc1 [Etomidate],6.33 (active)

# System: S. cerevisiae AD1-9 (efflux-pump deficient), vegetative growth in YPD
# Experiment: growth sensitivity score (doubling time z-score vs DMSO controls); higher = slower growth, strongly negative scores also mark growth inhibition (complete suppression), active = hit call of the paper
# Conditions: stock concentration (mM, diluted 1:100): 10
# In short: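 Optical density of Saccharomyces cerevisiae cultures in microtiter plates was followed every 15 min for 24 hours after seeding at an OD600 of 0.065. Eight solvent-only wells were run per experiment. Growth sensitivity scores were found by subtracting the solvent-only mean from the compound mean and dividing by the solvent-only standard deviation.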
row,SMILES,growth sensitivity score
1,CCN(C(C)=O)c1cccc(-c2ccnc3c(C#N)cnn23)c1 [Zaleplon],-0.13 (inactive)
2,C=C1C[C@@H]2[C@H](CC[C@]3(C)C(=O)CC[C@@H]23)[C@@]2(C)C=CC(=O)C=C12 [Exemestane],4.58 (active)
3,CNC(=O)Oc1ccc2c(c1)[C@]1(C)CCN(C)[C@@H]1N2C [Physostigmine],-0.52 (inactive)
4,c1cncc([C@@H]2CCCN2)c1 [Nornicotine],-0.25 (inactive)
5,COc1cc2c(cc1OC)[C@@]13CCN4CC5=CCO[C@H]6CC(=O)N2[C@H]1[C@H]6[C@H]5C[C@H]43 [Brucine],-0.99 (inactive)
6,O=C1Nc2ccc(Cl)cc2C(c2ccccc2Cl)=NC1O (configuration not stated) [Lorazepam],2.16 (active)
7,NC1=NC(=O)C(c2ccccc2)O1 (configuration not stated) [Pemoline],0.67 (inactive)
8,O=c1c2ccccc2[se]n1-c1ccccc1 [Ebselen],-16.9
9,Oc1ccc2c3c1O[C@H]1[C@@H](O)CC[C@@]4(O)[C@@H](C2)N(CC2CCC2)CC[C@]314 [Nalbuphine],-1.74 (inactive)
10,CCCN1C[C@H](CSC)C[C@@H]2c3cccc4[nH]cc(c34)C[C@H]21 [Pergolide mesylate],3.13 (active)
11,CC[C@]1(O)CC[C@H]2[C@@H]3CCC4=CCCC[C@@H]4[C@H]3CC[C@@]21C [Ethylestrenol],93.9 (active)
12,CCN(CC)CCOC(=O)C(O)(c1ccccc1)c1ccccc1 [Benactyzine hydrochloride],-0.44 (inactive)
13,NC(=O)C[S+]([O-])C(c1ccccc1)c1ccccc1 (configuration not stated) [Modafinil],-1.24 (inactive)
14,COc1ccc2[nH]cc(CCN)c2c1 [5-Methoxytryptamine],-1.13 (inactive)
15,OC1CCCCC1N1CCC(c2ccccc2)CC1 (configuration not stated) [Vesamicol hydrochloride],-0.57 (inactive)
16,CN1C(=O)COc2c(C(=O)NC3CN4CCC3CC4)cc(Cl)cc21 (configuration not stated) [Azasetron],-0.58 (inactive)
17,Cc1nnc2n1-c1ccc(Cl)cc1C(c1ccccc1)=NC2 [Alprazolam],5.38 (active)
18,CC(C)CC(N(C)C)C1(c2ccc(Cl)cc2)CCC1 (configuration not stated) [Sibutramine hydrochloride],6.62 (active)
19,C#CCN(C)[C@H](C)Cc1ccccc1 [Selegiline],-1.83 (inactive)
20,C[C@H]1CCC[C@H](O)CCCCCc2cc(O)cc(O)c2C(=O)O1 [Zeranol],18.3 (active)
21,C[C@]12Cc3c[nH]nc3C[C@@H]1CC[C@@H]1[C@@H]2CC[C@@]2(C)[C@H]1CC[C@]2(C)O [Stanozolol],9.25 (active)
22,CNCC(O)c1ccc(O)cc1 (configuration not stated) [Synephrine],0.18 (inactive)
23,COc1cccc(C2(O)CCCCC2CN(C)C)c1 (configuration not stated) [Tramadol],-0.93 (inactive)
24,FC(F)(F)c1cccc(N2CCNCC2)c1,2.22 (active)
